Measured values as given in PubChem BioAssay AID1159580 (chemical genetic matrix, 2015).
Several values for one entry are separate records, joined by “and”; a condition that tells them apart may be missing. Equal values may be shown once. Screen size: about 5,500 compounds; about 2,000 (36%) were called active. Another 18% or so got no clear call; they are omitted. Rule as the data show it: active = normalized growth mostly below about 0.91 (no sharp cut-off); inconclusive = no clear call, values can overlap the other calls; inactive = mostly above about 0.92. This is one part of the list.

Experiment: chemical genetic growth profiling, strain panel (AID 1159580);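 also: tested at 20 µM; growth read once vehicle control cultures reached saturation at 30 °C; 1 = growth at the plate median or of vehicle wells; lower values mean less growth of the strain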
Conditions: S. cerevisiae deletion strains, growth OD

Measured: normalized growth

NCC1CCC(C(=O)O)CC1 (stereo not drawn)
inactive: locus YAL021C, strain ccr4, stronger effect = lower value 1 | locus YAL026C, strain drs2, stronger effect = lower value 0.998 | locus YAL030W, strain snc1, stronger effect = lower value 1 | locus YBL061C, strain skt5, stronger effect = lower value 0.979 | locus YBR009C, strain hhf1, stronger effect = lower value 0.992 | locus YBR021W, strain FUR4, stronger effect = lower value 0.988 | locus YBR023C, strain chs3, stronger effect = lower value 0.992 | locus YBR171W, strain sec66, stronger effect = lower value 0.986 | locus YBR229C, strain ROT2, stronger effect = lower value 1 | locus YBR231C, strain swc5, stronger effect = lower value 0.988 | locus YBR279W, strain paf1, stronger effect = lower value 1.01 | locus YCL011C, strain gbp2, stronger effect = lower value 1 | locus YCL016C, strain dcc1, stronger effect = lower value 0.993 | locus YCL029C, strain bik1, stronger effect = lower value 0.982 | locus YCL061C, strain MRC1, stronger effect = lower value 0.999 | locus YCL069W, strain vba3, stronger effect = lower value 0.991 | locus YCR088W, strain abp1, stronger effect = lower value 0.989 | locus YDL005C, strain med2, stronger effect = lower value 0.974 | locus YDL035C, strain GPR1, stronger effect = lower value 0.985 | locus YDL040C, strain nat1, stronger effect = lower value 0.972 | locus YDL074C, strain BRE1, stronger effect = lower value 1.04 | locus YDL101C, strain DUN1, stronger effect = lower value 0.996 | locus YDL134C, strain PPH21, stronger effect = lower value 0.985 | locus YDL185W, strain tfp1, stronger effect = lower value 0.965 | locus YDL192W, strain arf1, stronger effect = lower value 0.994 | locus YDR001C, strain nth1, stronger effect = lower value 0.987 | locus YDR069C, strain doa4, stronger effect = lower value 0.984 | locus YDR101C, strain arx1, stronger effect = lower value 1 | locus YDR137W, strain rgp1, stronger effect = lower value 1 | locus YDR150W, strain NUM1, stronger effect = lower value 0.986 | locus YDR159W, strain sac3, stronger effect = lower value 0.974 | locus YDR162C, strain NBP2, stronger effect = lower value 0.973 | locus YDR195W, strain ref2 0.956 | locus YDR297W, strain sur2, stronger effect = lower value 0.973 | locus YDR318W, strain mcm21, stronger effect = lower value 0.978 | locus YDR334W, strain swr1, stronger effect = lower value 1.01 | locus YDR335W, strain msn5, stronger effect = lower value 1 | locus YDR388W, stronger effect = lower value 0.999 | locus YDR392W, strain spt3, stronger effect = lower value 1 | locus YDR502C, strain sam2, stronger effect = lower value 0.996 | locus YEL003W, strain gim4, stronger effect = lower value 0.995 | locus YEL037C, strain rad23, stronger effect = lower value 0.991 | locus YEL061C, strain CIN8 (second series), stronger effect = lower value 1 | locus YEL061C, strain CIN8, stronger effect = lower value 1 | locus YER015W, strain faa2, stronger effect = lower value 0.987 | locus YER016W, strain bim1, stronger effect = lower value 0.971 | locus YER110C, stronger effect = lower value 0.988 | locus YER111C, strain swi4, stronger effect = lower value 0.978 | locus YER155C, strain BEM2 (second series), stronger effect = lower value 0.974 | locus YER155C, strain BEM2, stronger effect = lower value 0.995 | locus YER167W, strain BCK2, stronger effect = lower value 0.997 | locus YFR010W, strain ubp6, stronger effect = lower value 0.99 | locus YGL078C, strain dbp3, stronger effect = lower value 0.998 | locus YGL086W, strain mad1, stronger effect = lower value 1 | locus YGL173C, strain kem1, stronger effect = lower value 0.974 | locus YGL227W, strain vid30, stronger effect = lower value 0.998 | locus YGL240W, strain doc1, stronger effect = lower value 0.999 | locus YGL248W, strain PDE1, stronger effect = lower value 1.01 | locus YGL253W, strain hxk2, stronger effect = lower value 0.977 | locus YGR078C, strain PAC10, stronger effect = lower value 1.04 | locus YGR135W, strain pre9, stronger effect = lower value 0.96 | locus YGR252W, strain gcn5, stronger effect = lower value 1.02 | locus YHR013C, strain ard1, stronger effect = lower value 0.979 | locus YHR027C, strain rpn1, stronger effect = lower value 0.996 | locus YHR030C, strain SLT2, stronger effect = lower value 0.98 and 1.04 | locus YHR079C, strain IRE1 (second series), stronger effect = lower value 0.985 | locus YHR079C, strain IRE1, stronger effect = lower value 1.06 | locus YHR094C, strain hxt1, stronger effect = lower value 0.999 | locus YHR129C, strain ARP1, stronger effect = lower value 0.986 | locus YHR142W, strain chs7, stronger effect = lower value 0.994 | locus YHR200W, strain rpn10, stronger effect = lower value 0.973 | locus YIL066C, strain RNR3, stronger effect = lower value 1 | locus YIL073C, strain SPO22, stronger effect = lower value 0.909 | locus YIL125W, strain kgd1, stronger effect = lower value 0.995 | locus YIR030C, strain dcg1, stronger effect = lower value 0.987 | locus YJL092W, strain hpr5, stronger effect = lower value 0.986 | locus YJL095W, strain BCK1 (second series), stronger effect = lower value 0.986 | locus YJL095W, strain BCK1, stronger effect = lower value 1.04 and 1.01 | locus YJL115W, strain asf1, stronger effect = lower value 0.98 | locus YJL129C, strain trk1, stronger effect = lower value 0.997 | locus YJL134W, strain LCB3, stronger effect = lower value 0.997 | locus YJL154C, strain vps35, stronger effect = lower value 0.988 | locus YJL164C, strain tpk1, stronger effect = lower value 0.985 | locus YJL166W, strain qcr8, stronger effect = lower value 0.983 | locus YJL168C, strain set2, stronger effect = lower value 0.999 | locus YJL187C, strain SWE1 (second series), stronger effect = lower value 1.02 | locus YJR043C, strain POL32, stronger effect = lower value 1 | locus YJR066W, strain TOR1, stronger effect = lower value 0.98
